# Assay results published in PubChem BioAssay (NCI).
# Compounds without any hit were thinned out: in the full panel of roughly 83,000, 20% have a hit.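 The endpoint reported here, percent growth, reads 100 for growth as untreated, 0 for no net growth and -100 for all cells dead.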 Calls of active or inactive are those of the source. The calls were made as follows: active = growth percent below 10; inactive = the rest.
# System: COLO 205 colon
# Assay: NCI-60 one-dose screen, 48 h (100 = growth as untreated, 0 = no growth, -100 = all killed)
# Conditions: 10 µM unless noted
row,SMILES,growth
1,CC(=O)Oc1ccc(CCN2C(=O)CSC2=S)cc1,115% (inactive)
2,COc1cc(/C=N/n2cnc3oc(-c4ccccc4)cc3c2=N)cc(CN2CCOCC2)c1O,82.4% (inactive)
3,CCOC(=O)/C=c1\sc2n(c1=O)C1C(NN=2)N(CC)C(=O)N1CC (stereo not drawn),51.3% (inactive)
4,CN(C)c1ccc(/C=N/Nc2nc(N/N=C/c3ccc(N(C)C)cc3)nc(N3CCOCC3)n2)cc1,108% (inactive)
5,COc1cc2oc(-c3cccc(NC(=O)c4cc(NC(=O)[C@H](C)NC(=O)OC(C)(C)C)ccc4C)c3)cc(=O)c2c(OC)c1OC,67.7% (inactive)
6,CN1CCN(Cc2ccc(NC(=O)c3cncc(C#Cc4cnc5ccc(NC6CCOCC6)nn45)c3)cc2C(F)(F)F)CC1,-90.6% (active)
7,O=C(Nc1ccc(Cl)cc1)Nc1nc2ccc([N+](=O)[O-])cc2s1,-62.6% (active)
8,CCCCCCNC(=O)Oc1ccc(/C(=C(/C)c2ccc(OC)cc2)c2ccc(OCCN3CCCC3)cc2)cc1,76.2% (inactive)
9,O=c1c2ccccc2nc(COc2ccccc2)n1/N=C/C=C/c1ccccc1,113% (inactive)
10,CCCCCc1ccc(S(=O)(=O)N(C(C)=O)c2cccc(-c3csc(N(CCN4CCN(C)CC4)C(C)=O)n3)c2)cc1,-61% (active)
11,O=C(NNc1nc2cc(F)c(F)cc2n2cccc12)c1ccncn1,19.9% (inactive)
12,O=C(CCCCCCN1CC(=O)N2[C@@H](c3cccc(Cl)c3)c3[nH]c4ccccc4c3C[C@H]2C1=O)NO,36.9% (inactive)
13,O=C(/C=C/c1cn(-c2ccccc2)nc1-c1ccc(Cl)cc1)c1cc2ccccc2oc1=O,84.9% (inactive)
14,COc1cc(/C=C/C(=O)c2ccc(NC(=O)COc3cccc4cccnc34)cc2)cc(OC)c1OC,100% (inactive)
15,O=C(Nc1cccc(Cl)c1)Nc1nc2ccc([N+](=O)[O-])cc2s1,-54.2% (active)
16,O=C(NNc1nc2cc(F)cc(F)c2n2cccc12)c1ccncn1,11.5% (inactive)
17,C[C@H]1[C@H](C)CC[C@]2(COC(=O)c3cccnc3)CC[C@]3(C)C(=CC[C@@H]4[C@@]5(C)CCCNC(C)(C)[C@@H]5CC[C@]43C)[C@H]12,43.9% (inactive)
18,CN1CCN(c2ccc(NC(=O)Nc3ccc4c(ccn4-c4cccc(C(N)=O)n4)c3)cc2C(F)(F)F)CC1,44.4% (inactive)
19,COc1ccc(OC)c([C@H]2c3[nH]c4ccccc4c3C[C@H]3C(=O)N(CCCCCCC(=O)NO)CC(=O)N23)c1,86.4% (inactive)
20,CS(=O)c1nccc(-c2c(-c3ccc(F)c(OCc4ccccc4)c3)nc3sccn23)n1 (stereo not drawn),106% (inactive)
21,CC(=O)NC(C)(C)C(=O)N1CCC[C@H]1C(=O)NC(C)(C)C(=O)N[C@@H](C)C(=O)NC(C)(C)C(=O)N[C@@H](C)C(=O)N[C@@H](CCC(N)=O)C(=O)NC(C)(C)C(=O)N[C@H](C(=O)NC(C)(C)C(=O)NCC(=O)N[C@@H](CC(C)C)C(=O)NC(C)(C)C(=O)N1CCC[C@H]1C(=O)N[C@H](C(=O)NC(C)(C)C(=O)NC(C)(C)C(=O)N[C@@H](CCC(N)=O)C(=O)N[C@@H](CCC(N)=O)C(=O)N[C@H](CO)Cc1ccccc1)C(C)C)C(C)C,46.7% [4.25 µM] (inactive)
22,C=C(C)[C@@H]1CC[C@]2(C(=O)NCCCN(CCC#N)CCC#N)CC[C@]3(C)[C@H](CC[C@@H]4[C@@]5(C)CCC(=O)C(C)(C)[C@@H]5CC[C@]43C)[C@@H]12,109% (inactive)
23,O=C(CN1C(=O)S/C(=C\c2ccccc2)C1=O)Nc1ccc(C(=O)/C=C/c2cc3ccccc3nc2Cl)cc1,103% (inactive)
24,N#Cc1c(-c2cccs2)cc(-c2cnccn2)nc1SCC(=O)NNC(=S)Nc1ccc(F)cc1,112% (inactive)
25,CN1CCN(c2nc(-c3cnc4ccccc4n3)cc3ccccc23)CC1,-65.2% (active)
26,Cc1cc(O)c(=O)cc2c1C[C@H]1CC(C)(C)/C=C/C[C@]3(C)Oc4cc(=O)c(O)cc(C)c4C[C@H]3C[C@H](O)[C@@]1(C)O2,-10.3% (active)
27,CC(C)=CCC[C@](C)(O)[C@H]1CC[C@]2(C)[C@@H]1CC[C@@H]1[C@@]3(C)CCC(NC(=O)c4ccccc4C(=O)O)C(C)(C)[C@@H]3CC[C@]12C (stereo partly drawn),-10.3% (active)
28,CN1CCN(c2ccc3c(C(N)=O)c(NC(=O)c4ccc(C(C)(C)C)cc4)sc3c2)CC1,70.1% (inactive)
